About 80 (0.04%) of roughly 190,000 compounds were called active. No stated cut-off is given here; in the data, active means inhibition above about 40%. The list is a sample of the results.
Target: Bcl-2-like protein 1 (Homo sapiens) (UniProt Q07817)
Assay: Bcl-XL/Bim peptide interaction blockers – biochemical, multiplexed, bead flow cytometry, human Bcl-XL, primary screen (AID 1007)
Conditions: Bim peptide-Bcl-XL binding, fluorescence, at 10 µM, active compounds read high

Chain of Bcl-2-like protein 1 (Homo sapiens) (Q07817 whole entry, looked up): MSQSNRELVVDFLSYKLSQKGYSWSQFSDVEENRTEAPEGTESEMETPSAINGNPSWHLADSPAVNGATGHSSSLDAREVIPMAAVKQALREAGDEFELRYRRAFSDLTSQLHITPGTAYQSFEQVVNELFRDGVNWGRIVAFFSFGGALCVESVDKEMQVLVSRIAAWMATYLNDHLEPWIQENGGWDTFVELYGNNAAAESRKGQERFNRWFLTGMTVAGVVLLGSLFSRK

inhibition, inactive:
O=C1COc2ccc(C(=O)COC(=O)c3cccnc3Cl)cc2N1 -3%
O=C(CCS(=O)(=O)Cc1ccccc1)Nc1ccc2c(c1)OCCO2 0%
NC1=NC2(CCCCC2)N(c2ccc(F)cc2F)C(N)=N1 -6%
COc1ccc2ccccc2c1CNc1nnnn1C 1%
CC(C)(C)NC(=O)COC(=O)c1cc(Br)ccc1Cl -9%
O=C(OCC(=O)N1CCOCC1)c1ccc(N2CCOCC2)c([N+](=O)[O-])c1 1%
Cc1nc(-c2ccc(Cl)cc2)sc1C(=O)CBr 0%
Cc1cccc(NC(=O)c2cccc(C(F)(F)F)c2)c1 -3%
CC[N+]1(CC)CC2=Cc3ccccc3CC2C1 (centres undefined) -4%
CNC(=O)NC(=O)C(OC(=O)c1cccc(S(=O)(=O)N2CCCCC2)c1)c1ccccc1 (centres undefined) -4%
CCCn1c(NC(=O)C23CC4CC(CC(O)(C4)C2)C3)nc2ccccc21 -2%
Cc1cc(C)n(CCNCc2c(C(=O)N3C[C@@H](C)O[C@@H](C)C3)nc3ccc(Cl)cn23)n1 -1%
O=C(N/N=C/c1ccccc1O)/C(=C/c1ccccc1)CCO -10%
CCOc1ccc(CCN2C(=O)c3cccnc3C2=O)cc1OCC 0%
CC(=O)c1c(Nc2ccccc2)sc(C(=O)c2ccccc2)c1C -6%
COc1ccc2nc(Nc3nc(-c4ccncc4)cs3)sc2c1 -1%
Cc1ccc(-c2c(C)n([O-])c3c([n+]2=O)CCC3)cc1 -3%
O=C(CO/N=C/c1ccccc1OC(F)F)NC1CCCC1 1%
Cc1ccccc1N(C(=O)Cc1cccs1)C(C(=O)NC1CCCCC1)c1cn(C)nc1C (centres undefined) -5%
Cc1cc(NC(=O)CSc2nccn2-c2ccc([N+](=O)[O-])cc2)no1 -15%
Cc1nnc(SCC(=O)NNC(=O)c2ccc(Cl)cc2)n1CC1CCCO1 (centres undefined) -6%
Cc1ccc(N(C(=O)Cc2cccs2)C(C(=O)NCC2CCCO2)c2ccncc2)cc1 (centres undefined) 2%
Cc1cccc(N2CCN(c3ccc(C(N)=O)cc3[N+](=O)[O-])CC2)c1C 0%
CCOc1ncccc1C(=O)N(CC)CC(=O)Nc1ccc(NC(C)=O)cc1 -9%
CN(c1ccccc1)S(=O)(=O)c1cc(C(=O)Nc2nc3ccccc3[nH]2)ccc1Cl 8%
COC(=O)CN1C(=S)N(c2ccccc2)C(=O)C1CC(=O)Nc1ccc(Cl)cc1 (centres undefined) -5%
N#C/C(=C(/O)COC(=O)COc1ccc(Cl)cc1)c1nc2ccccc2[nH]1 -11%
COCCCNC(=S)NCCNc1nc2cc(C)c(C)cc2cc1C#N -1%
S=C(NCC1CCCO1)N1CCN(c2ccc(Cl)c(Cl)c2)CC1 (centres undefined) -1%
CCn1cnc2scc(-c3ccc(C)c(C)c3)c2c1=O 0%
CC(C)Oc1ccc(CCc2nnc(SCC(=O)O)n2-c2ccccc2)cc1 -5%
COc1ccccc1OCC(=O)OCn1c(SC)nnc(C)c1=O -7%
N=C1/C(=C/c2cccn2-c2cccc([N+](=O)[O-])c2)C(=O)N=C2SC=CN12 -5%
Cc1c(C(=O)NCCN2C(=O)S/C(=C\c3cccs3)C2=O)cccc1[N+](=O)[O-] -6%
CCCn1nc(NS(=O)(=O)c2ccccc2)c2cc3cc(C)ccc3nc21 0%
Cc1ccc(NC(=O)CSc2nc(CSc3ccc(C)cc3)cc(=O)[nH]2)cc1 -1%
CN(C)C(CNC(=O)Cc1ccc([N+](=O)[O-])cc1)c1ccccc1 (centres undefined) -1%
S=c1[nH]nc(-c2cccs2)n1/N=C/c1cccs1 1%
FC(F)(F)c1cccc(Cc2noc(CN3CCC(N4CCCCC4)CC3)n2)c1 0%
COc1ccc(C/C(C)=N/NC(=O)c2ccncc2)cc1 -3%
Cc1ccc(N(C(=O)c2ccc(S(=O)(=O)N(C)C)cc2)C2C=CS(=O)(=O)C2)cc1 (centres undefined) 0%
Cc1ccc(C(=O)/C=C/Nc2ccc(S(=O)(=O)Nc3onc(C)c3C)cc2)cc1 -1%
O=C(CNCc1ccc(Cl)cc1)Nc1cccc(C(=O)O)c1 -5%
CNS(=O)(=O)c1ccc(NC(=O)C2CC(=O)N(c3ccc(Cl)cc3)C2)cc1 (centres undefined) -2%
CC(=O)Nc1ccc(NC(=O)C(C)n2c3ccccc3c3nc(=O)cc(C)n32)cc1 (centres undefined) 0%
O=C(O)c1cccc(NC(=S)N/N=C/c2c[nH]c3ccccc23)c1 -4%
CCOC(=O)CN1C(=O)N[C@@H](c2ccc(Br)cc2)C(C(C)=O)=C1C -2%
COc1ccc(C(C(=O)NC2CCCCC2)N(C(=O)Cc2c[nH]c3ccccc23)c2ccccc2)cc1OC (centres undefined) 10%
COc1cc(CN(C)Cc2nc3cc(C(F)(F)F)ccc3c(=O)[nH]2)ccc1OC(F)F 0%
COCCN(CCOC)S(=O)(=O)c1ccc(/C(O)=C(\C#N)c2nc3ccccc3[nH]2)cc1 -3%
O=C(NCc1ccccc1Cl)C1CCCO1 (centres undefined) 2%
O=C(O)c1ccccc1-c1ccccc1C(=O)NCc1cccnc1 -2%
Cc1ccccc1-n1nc(SCC(=O)O)sc1=S 2%
COc1ccc(-c2[nH]ncc2CN(C)Cc2cc(C)[nH]n2)c(F)c1 -3%
CCOCCCNC(=S)N1CCC(NC(=O)C2CCCCC2)CC1 -3%
CNC(=S)N/N=C/c1cn(Cc2ccc(C)cc2)c2ccccc12 -5%
COc1ccc(C(=O)C2CCCN(C(=O)c3cc4nc(C)cc(C)n4n3)C2)cc1F (centres undefined) -2%
CC(C)NC(=O)C(=O)NCCCOC(C)C -6%
NC(=S)N/N=C/c1coc2cc(Cl)ccc2c1=O -5%
Cc1ccc(Nc2nnc(SCC(=O)c3cc4ccccc4o3)s2)cc1C -20%
COc1cc(NC(=S)N2CCCC(C)C2)c(OC)cc1Cl (centres undefined) -7%
CC(C)COP(=O)(c1ccc(N(C)C)cc1)C(Nc1ccccc1)c1cccnc1 (centres undefined) -15%
CC1CC(=S)Nc2ccccc2N1Cc1ccccc1 (centres undefined) -6%
CSc1ccccc1NC(=O)Cc1ccc(Br)cc1 -4%
CCCN(CC(=O)Nc1ccccc1C)C(=O)c1cc(=O)[nH]c2ccccc12 2%
Cc1cc(=O)oc2c1c(C)nn2-c1ccc(Cl)cc1 1%
COc1ccc(C(C)=O)cc1CSc1nc2nc(C)cc(C)n2n1 -2%
Cc1nc(S(=O)(=O)c2ccc(Br)cc2)nc2c1CCC2 0%
COc1cc(C(=O)N2C(=O)c3cccc(N)c3C2=O)cc(OC)c1OC -2%
Cc1ccc(C)c(OCC(=O)N2CCN(C(=O)c3ccco3)CC2)c1 -8%
COc1cc(C(=O)Nc2cc(C(F)(F)F)ccc2N2CCOCC2)ccc1O -6%
CCCn1nc(Oc2nc(NC(C)C)nc(N(C)C)n2)ccc1=O -2%
NS(=O)(=O)c1ccc(NC(=O)/C=C/c2ccccc2Cl)cc1 1%
NNC(=O)COc1ccc(C2SCCS2)cc1 0%
COc1ccc(-n2nnnc2SCC(=O)NCc2cccs2)cc1 1%
Cn1c(-c2ccc(F)cc2)cnc1SCC(=O)NNC(=O)Cc1ccccc1 0%
Cc1ccc(CC(=O)Nc2cccc(C#N)c2)cc1 -4%
C[C@H](NC(=O)c1ccccc1Cl)C(=O)OCCOc1cccc(Cl)c1 -14%
Cn1nnnc1NCc1ccc(Cl)c(Cl)c1 0%
COc1ccc(CNC(=O)C2CCN(S(C)(=O)=O)CC2)cc1 -3%
CC(Nc1ccccc1)c1cccnc1 (centres undefined) -2%
CCOC(=O)NC(=O)CSc1nnc(SCCC(=O)O)s1 -10%
O=C(Nc1ccccc1-c1ccccc1)c1cccs1 -3%
CC(C)(C)c1ccc(C(=O)NCc2nnc(SCC(=O)N3CCCc4ccccc43)n2-c2ccccc2)cc1 -8%
Cc1ccc(O)c(-c2cc(C(=O)NCc3ccccc3)[nH]n2)c1 -3%
C/C(N)=C(/C#N)C(=O)COC(=O)c1cc(-c2cccc(Br)c2)nc2ccccc12 -1%
CCOC(=O)N1CCN(C(=O)c2ccccc2N(Cc2ccccc2)S(=O)(=O)c2ccc(OC)cc2)CC1 0%
Cc1ccc(S(=O)(=O)/N=S(\C)C(C)C)cc1 (centres undefined) -3%
COc1ccccc1CNC(=O)CNC(=O)c1cn(-c2ccccc2OC)c(=O)c2ccccc12 -2%
CC(=O)OC(COc1ccc(F)cc1)Cn1cnc2ccccc21 (centres undefined) -4%
O=C(Nc1ccc(F)c([N+](=O)[O-])c1)C1CC(=O)N(Cc2ccccc2)C1 (centres undefined) 0%
Cc1ccnc2nc(C(=O)OCC(=O)N(CC(C)C)CC(C)C)nn12 -7%
Cc1ccc(OCC(=O)Nc2ccccc2Sc2ccc(Cl)cc2)c([N+](=O)[O-])n1 0%
O=C1N/C(=N\N=C\c2ccco2)SC1Cc1ccc(F)cc1 (centres undefined) -4%
CCNC(=O)NC(=O)C(C)OC(=O)C1CCN(S(=O)(=O)c2ccccc2F)CC1 (centres undefined) -2%
CN1CCN(/N=C2/C(=O)Nc3ccc([N+](=O)[O-])cc32)CC1 0%
COc1ccc(CN2CCC(c3nc4ccc(Cl)cc4[nH]3)CC2)cc1 0%
CC(=O)Nc1ccc(S(=O)(=O)N(C)c2ccc(OCC(=O)OCC(=O)N3CCCCC3)cc2)cc1 -3%
Cc1cc(C)cc(NC(=O)COC(=O)c2cc(C)oc2C)c1 -4%
O=C(CN1CCN(C/C=C/c2ccccc2)CC1)Nc1ccc(F)cc1F -1%
CN=C(c1ccccc1)c1c(C)cccc1C -9%
COc1cccc(OCCCN2CCCCCC2)c1 -1%
Cc1cc(O)ccc1NC1=CC(=O)CC(C)(C)C1 0%
C#CCNC(=O)C1=C[C@@H](c2ccccc2)[C@H](CCCO)[C@@H](OCC)O1 -1%

From PubChem BioAssay AID1007 (NMMLSC, 2008)
